Results as given in PubChem BioAssay AID624256 (NMMLSC, 2012).
The whole screen tested about 360,000 compounds, of which about 3,700 (1%) were called active. Roughly 2% stayed inconclusive and do not appear here.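 Rule for the calls: active = normalized GFP-positive differentiation at or above the plate's own cutoff, the solvent-only control mean plus 3 SD; inconclusive = no clear call, values can overlap the other calls; inactive = the rest.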 This excerpt belongs to a sample that is enriched for actives.

assay: induction of myeloid progenitor differentiation, primary screen, cell-based, flow cytometry, MLPCN library (AID 624256); conditions: ER-HoxA9 myeloid progenitors, lysozyme-GFP differentiation, at 10 µM; GFP+ MAC1+ double positive: measured here: differentiation confirmed by MAC1 staining, stronger effect = higher value; normalized GFP-positive differentiation: stronger effect = higher value;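 for GFP+ MAC1+ double positive: cells exposed to compound for four days before flow analysis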;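 for normalized GFP-positive differentiation: cells exposed to compound for four days before flow analysis; 0% = DMSO wells and 100% = fulvestrant positive control at 5 µM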

| Structure (SMILES) | GFP+ MAC1+ double positive [%] | outcome | normalized GFP-positive differentiation |
| --- | --- | --- | --- |
| CCOC(=O)CNC(=O)c1nn(-c2cccc(OC)c2)c(=O)c2ccccc12 | 0.7 | inactive |  |
| NC(c1csc(NC(=O)Nc2ccccc2Oc2ccccc2)n1)c1ccccc1Cl (stereo not drawn) | 0.8 | inactive |  |
| CCCCCc1c(-c2cccc(Br)c2)ncn1CCc1ccccc1OC | 1 | inactive |  |
| CC(NC(=O)COC(=O)c1ccc(Cl)cc1O)c1ccc(F)cc1 (stereo not drawn) | 6.2 |  | 140% (active) |
| Cc1sc2ccccc2c1CNC[C@H]1O[C@@H](n2ccc(=O)[nH]c2=O)[C@H](O)[C@@H]1O | 1.3 | inactive |  |
| COc1ccccc1C(=O)Nn1c(-c2cccs2)nc2ccccc2c1=O | 0.5 | inactive |  |
| Cc1ccc(COc2ccc(C(=O)NN)cc2)cc1 | 4.6 |  | 335% (active) |
| CCCOC(=O)c1[nH]c2c(c1C)C(=O)CC(c1cc(OC)c(OC)c(OC)c1)C2 (stereo not drawn) | 8.6 |  | 37% (active) |
| Cc1ccc(NC(=O)CCC(=O)c2ccc(Br)cc2)cc1 | 0.4 | inactive |  |
| c1ccc2c(c1)nnn2-c1ccncc1 | 0.8 | inactive |  |
| O=C(/C=C/c1ccc(OCc2c(F)cccc2Cl)cc1)N1CCOCC1 | 32 |  | 144% (active) |
| COc1ccccc1CN1CCCC(N2CCN(c3ccc(F)cc3)CC2)C1 (stereo not drawn) | 0.5 | inactive |  |
| CCCCn1nnnc1C(c1cc2ccccc2o1)N(C)Cc1ccc(Cl)c(Cl)c1 (stereo not drawn) | 0.9 | inactive |  |
| CCC(=O)N1Cc2cc(C(=O)NCc3cccc(F)c3)nc(-c3cccc(C4=CCCC4)c3)c2[C@H]1CCO | 0.5 | inactive |  |
| COc1ccc(CNC(=O)c2nnn(CC(=O)Nc3cc(C)cc(C)c3)c2N)cc1 | 0.5 | inactive |  |
| c1ccc(Cc2c(-c3ccco3)nc3c4ccccc4ccn23)cc1 | 1.5 | inactive |  |
| O=C(NCCN1CCOCC1)c1ccccc1N1C(=O)[C@@H]2Cc3c([nH]c4ccccc34)C(c3cccc(Cl)c3)N2C1=O (stereo partly drawn) | 2.3 | inactive |  |
| CC(OC(=O)CCc1nc(=O)c2ccccc2n1C)C(=O)NCc1ccc2c(c1)OCO2 (stereo not drawn) | 0.9 | inactive |  |
| Cc1cc(Cl)ccc1-c1nc(NCCN(C)C)nc2ccsc12 | 1.3 | inactive |  |
| O=C(NCc1ccccc1)C(c1ccc(F)cc1)N1CCN(C(=O)C2CCCO2)CC1 (stereo not drawn) | 0.2 | inactive |  |
| COc1ccc(/C=C(\C#N)C(=O)NCCCn2ccnc2)cc1 | 0.1 | inactive |  |
| Cc1ccc(Nc2nc(N)nc(CSc3nnc(C)s3)n2)cc1 | 0.4 | inactive |  |
| CC(C)(C)C1CCC(=O)N2CCC[C@]2(c2ccccc2)C1 (stereo partly drawn) | 1 | inactive |  |
| COCCNC(=O)C1CCCN(Cc2ccccc2Cl)CC1 (stereo not drawn) | 0.5 | inactive |  |
| Cc1ccc2cccc([N+](=O)[O-])c2n1 | 0.8 | inactive |  |
| CCCCc1c(-c2ccc(Br)cc2)ncn1CCc1ccccc1OC | 2.9 | inactive |  |
| O=C(NNc1c2ccccc2nc2ccccc12)c1cc2ccccc2cc1O | 2.5 |  | 28.5% (active) |

| Structure (SMILES) | GFP+ MAC1+ double positive [%] | outcome | normalized GFP-positive differentiation |
| --- | --- | --- | --- |
| O=C(NCC(O)c1nc2ccccc2[nH]1)c1ccc(Br)cc1 (stereo not drawn) | 0.9 | inactive |  |
| C/C(=N\NC(=O)c1ccc(CSc2nc(C)cc(C)n2)cc1)C1CCCCC1 | 1.3 |  | 21.9% (active) |
| COc1ccc(C(O)C(O)(C(=O)OC(C)C)c2ccc(C)cc2)cc1 (stereo not drawn) | 2.5 | inactive |  |
| OC[C@@H]1CN(Cc2ccncc2)C[C@H](n2cnc3c(N4CCN(c5ccccc5)CC4)ncnc32)O1 | 1.1 | inactive |  |
| O=C(C[C@H]1CC[C@H]2[C@@H](COC[C@H](O)CN2C(=O)c2ccccn2)O1)N1CCN(c2ccccc2)CC1 | 2.6 | inactive |  |
| Cc1ccc(C(=O)Cc2nnc(C)s2)cc1 | 0.7 |  | 113% (active) |
| O=C(Nc1ccc(F)cc1)Nc1nnc([C@H]2C[C@H](O)[C@@H](CO)O2)s1 | 0.6 | inactive |  |
| Cc1cccnc1C(NC(=O)C1CCN(Cc2ccc(Cl)c(Cl)c2)CC1)c1ccc(Cl)cc1 (stereo not drawn) | 0.8 | inactive |  |
| O=C(CSc1cccc[n+]1[O-])c1ccc(Cl)cc1 | 0.4 | inactive |  |
| NC(Cc1ccc(F)cc1)c1csc(Nc2nncc3ccccc23)n1 (stereo not drawn) | 0.8 | inactive |  |
| Cc1ccc(CSCC2Nc3ccc(C(=O)N4CCN(c5ccc(F)cc5)CC4)cc3NC2=O)cc1 (stereo not drawn) | 1.7 | inactive |  |
| CCOC(=O)C1=C(CN2CCc3ccccc32)NC(=O)NC1c1ccc(Cl)cc1 (stereo not drawn) | 3.7 | inactive |  |
| CN(C(=O)CN1CCN(c2cc(-c3ccc(OCc4ccccc4)cc3)ncn2)CC1)c1ccccc1 | 1.4 | inactive |  |
| Cc1cc(=O)oc(C)c1C(=O)Nc1cnc2ccccc2c1 | 1 |  | 6.77% (active) |
| CC1CCCN(C(=O)c2cc(-c3ccco3)nc3ccccc23)C1 (stereo not drawn) | 0.2 | inactive |  |
| CCC(=O)c1ccc(OCC(=O)OCC(=O)NC2CCCCCC2)cc1 | 1.4 | inactive |  |
| S=C(NCCCc1cnc[nH]1)NCCCN(Cc1ccc(Cl)c(Cl)c1)c1ccc(Br)cn1 | 1.1 | inactive |  |
| CC(C)NC(=O)N1Cc2cc(C(=O)NCC(F)(F)F)nc(-c3cccc(-c4cc5ccccc5o4)c3)c2[C@@H]1CCO | 1.5 | inactive |  |
| CC(C)CC(COCc1ccc(Cl)cc1)N1CCN(C(=O)c2ccc(C(F)(F)F)cc2)CCC1=O (stereo not drawn) | 5.1 |  | 7.54% (active) |
| CC(=O)c1ccc(S(=O)(=O)N2CCN(c3nc4c(C)c(C)ccc4cc3C#N)CC2)cc1 | 0.3 | inactive |  |
| CC1=C(C(N)=O)C(c2ccc3c(c2)OCO3)n2nc(-c3cccc(C)c3)nc2N1 (stereo not drawn) | 2 |  | 8.9% (active) |
| COC(=O)[C@]12CCCCC=C1N(CCC1=CCCCC1)C(=O)[C@H](CC(=O)NCC1CCCCC1)C2 | 1.7 | inactive |  |
| CSc1ncccc1C(=O)NCc1ccccc1Cl | 0.9 | inactive |  |
| CC(=O)Nc1cncc(-c2ccccc2CO)n1 | 0.4 | inactive |  |
| CC(=O)OCC(C)n1c(=O)c2ccccc2n1C(C)=O (stereo not drawn) | 1 | inactive |  |
| NNC(=O)c1oc2nc(-c3ccccc3)cc(-c3ccco3)c2c1N | 1 |  | 38.1% (active) |
| CCOc1ccc(C(=O)Nc2ccc(S(=O)(=O)NCC3CCCO3)cc2)cc1OCC (stereo not drawn) | 2.1 |  | 18.3% (active) |
